Activity calls are given as the source filed them. How the source made its calls: active means hit-call score of the fitted dose curve at least 0.9, where 1 is the maximum; inactive means score below 0.9.

A short description of this test: ATG_AP_1_CIS: Attagene CIS-FACTORIAL HepG2 Assay for human Activator Protein 1 (AP-1) (AID 2282931). Particulars: HepG2 Attagene cis-factorial AP-1 reporter mRNA; actives raise or lower the signal. The method, then:
ATG_CIS is a cell-based, multiplexed-readout assay that uses HepG2, a human liver cell line, with measurements taken at 24 hours after chemical dosing in a 24-well plate.ATG_AP_1_CIS is one of 52 assay component(s) measured or calculated from the ATG_CIS assay. It is designed to make measurements of mRNA induction, a form of inducible reporter, as detected with fluorescence intensity signals by Reverse transcription polymerase chain reaction (RT-PCR) and Capillary electrophoresis technology.Data from the assay component ATG_AP_1_CIS was analyzed into 1 assay endpoint. This assay endpoint, ATG_AP_1_CIS, was analyzed with bidirectional fitting relative to DMSO as the negative control and baseline of activity. Using a type of inducible reporter, measures of mRNA for gain or loss-of-signal activity can be used to understand the reporter gene at the transcription factor-level as they relate to the gene FOS and JUN. Furthermore, this assay endpoint can be referred to as a primary readout, because this assay has produced multiple assay endpoints where this one serves a reporter gene function. To generalize the intended target to other relatable targets, this assay endpoint is annotated to the dna binding intended target family, where the subfamily is basic leucine zipper.
Human liver HepG2 cells are transiently transfected with multiple reporter transcription units (MRTUs) in 6-well plates using FuGene 6 reagent (Roche; 3 ml FuGene/1 mg DNA). The MRTU constructs are regulated by a cis-regulating element (promoter). […] A major difference between the CIS and TRANS system is that in CIS activities of endogenous TFs are measured, whereas the TRANS assay evaluates changes in activities of exogenous, chimeric NR-Gal4 proteins. […] At the end of 24 hour incubation, total RNA was isolated using TriZol reagent (Invitrogen). The isolated RNA is then reverse-transcribed using oligo(dT) primer and Mo-MLV reverse transcriptase (Invitrogen) with DNAse I (Ambion) treatment for 30 min. The one-tenth of the produced cDNA was amplified by PCR using Taq DNA polymerase (Invitrogen) and two reporter sequence-specific primers. The PCR products were fluorescently labeled by primer extension with 6-arboxyfluorescein (6-FAM) 5'-labeled reporter sequence-specific primer (2 min at 95 C, 20 s at 68 C and 10 min at 72 C) and these products were digested with 5U of HpaI (New England Biolabs) for 2h at 37 C. The fragments were purified using Qiaquick PCR columns (Qiagen), analyzed on an ABI 3130xL genetic analyzer (Applied Biosystems) with peak positions identified by using a set of X-rhodamine (ROX)-labeled MapMarker1000 molecular weight standards (BioVentures). The raw capillary electrophoresis data was processed using Attagraph software (Attagene).
Turning to `Cc1cccc(N)n1`, the outcome was inactive. Take `COc1ccc(-c2coc3cc(O)ccc3c2=O)cc1`: the molecule was classed as inactive. Turning to `CC(=O)OCC(C)OC(C)=O` (stereo not given), the result was inactive. Same read-out and setting: as for `CCCCC(CC)COC(=O)c1ccccc1` (stereo not given), the entry is “inactive”; as for `COC(=O)c1ccc2cc(C(=O)OC)ccc2c1`, “inactive”. Take `CCOC(=O)c1ccccc1C(=C1C=C(Br)C(=O)C(Br)=C1)c1cc(Br)c(O)c(Br)c1`: the AC50 was 51.7 µM (active). On to `O=C(Cl)c1cc(C(=O)Cl)cc(C(=O)Cl)c1`, for which the molecule was classed as inactive.

For `COCc1c(C(C)C)nc(C(C)C)c(/C=C/[C@@H](O)C[C@@H](O)CC(=O)O)c1-c1ccc(F)cc1`, the molecule was classed as inactive. On the same count and under the same terms, the result for `COC(F)(F)C(F)(C(F)(F)F)C(F)(F)F` reads “inactive”; that for `CCCCCCCCCCCCCOP(=O)(O)O`, “inactive”; that for `Nc1ccc(Oc2ccc(N)c(N)c2)cc1`, “inactive”. As for `NC(=O)C1CO1` (stereo not given), the molecule was classed as inactive.

Regarding `CCCCCCCCCCOC(C)=O`, the molecule was classed as inactive. In the case of `C=CC(=O)NC(C)(C)CS(=O)(=O)O`, the call was inactive. Turning to `C=C(C)C(=O)OCCO`, the molecule was called inactive. As to `C=C(C)c1cccc(C(C)(C)N=C=O)c1`, the call was inactive. In the case of `O=S1(=O)OC(c2ccc(O)cc2)(c2ccc(O)cc2)c2ccccc21`, the outcome was inactive. Same read-out and setting: as for `CCc1c(C(=O)O)c(=O)cnn1-c1ccc(Cl)cc1`, the entry is “inactive”; as for `Cc1ccc(N/N=c2\c(=O)cc/c(=N/Nc3ccc(S(=O)(=O)O)cc3)c2=O)c(C)c1`, “inactive”. On the same count and under the same terms, as for `CCCCC(CC)COCC1CO1` (stereo not given), the entry is “inactive”; as for `C[C@]12C=CC(=O)C=C1CC[C@@H]1[C@@H]2[C@@H](O)C[C@@]2(C)[C@H]1CC[C@]2(O)C(=O)CO`, “inactive”; as for `N[C@H]1C(O)O[C@H](CO)[C@H](O)[C@@H]1O` (stereo not given in full), “inactive”. In the case of `CCC(Cc1ccccc1)(C(=O)c1ccc(N2CCOCC2)cc1)N(C)C` (stereo not given), the AC50 was 72.1 µM (active). Take `CC1(C)O[C@@H]2C[C@H]3[C@@H]4C[C@H](F)C5=CC(=O)C=C[C@]5(C)[C@@]4(F)[C@@H](O)C[C@]3(C)[C@]2(C(=O)CO)O1`: the outcome was inactive. As to `CNC(=S)N(C)C`, the molecule was classed as inactive. Same read-out and setting: as for `CCOCC(=O)O`, the entry is “inactive”; as for `c1ccc(CNCc2ccccc2)cc1`, “inactive”; as for `C=CC(=O)OCCC(=O)O`, “inactive”. In the case of `C=CC(=O)OCCOC(=O)C=C`, the concentration at half-maximal activity (AC50) is 126 µM (active). Take `CC(C)=CCC/C(C)=C\C#N`: the molecule was called inactive. The same measure, in the same setting: the result for `CC(C)c1ccc2c(C(C)C)cc(C(C)C)c(S(=O)(=O)O)c2c1` reads “inactive”.

In the case of `CCCOC(=O)CCCCC(=O)OCCC`, the call was inactive. As to `CCCCCCCC/C=C\CCCCCCCC(=O)O`, the AC50 is 137 µM (active). For the molecule `O=[N+]([O-])c1ccc(CO)cc1`, the outcome was inactive. The same measure, in the same setting: the result for `O=C(/C=C/C=C/c1ccc2c(c1)OCO2)N1CCCCC1` reads “inactive”; that for `Cc1cc(C)c(C)c(O)c1`, “inactive”. On to `CCOC(=O)NNc1nncc2ccccc12`, for which the outcome was inactive. `CCCCCCCCCCCCCCCC[N+](C)(C)CC`: the half-maximal activity concentration (AC50) was 16.3 µM (active). On to `O=C(O)CCCC[C@@H]1SC[C@@H]2NC(=O)N[C@@H]21`, for which the call was inactive. On the same count and under the same terms, as for `COC(=O)c1sccc1S(N)(=O)=O`, the entry is “inactive”.

A word on the AC50: it is the concentration giving half of the maximal activity seen.

Values taken from PubChem BioAssay (EPA / NIEHS).
